# Measurements published in PubChem BioAssay AID602330 (Sanford-Burnham Center for Chemical Genomics, 2012).
# Among all 1,900 compounds or so, about 85 (4%) were called active. Cut-off read from the data, not from the text of the source: active = inhibition above about 40%; inactive = the rest. The list is a sample of the results.
# Target: 72 kDa type IV collagenase (Homo sapiens) (UniProt P08253)
# Assay: MMP-2 enzyme inhibition, confirmation, counter-screen for RPN11 inhibitor project, biochemical, fluorescence, single concentration (AID 602330);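 note: human MMP-2 activated beforehand with APMA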
# Conditions: recombinant MMP-2, FRET peptide cleavage fluorescence; at 20 µM; stronger effect = higher value
# 72 kDa type IV collagenase (Homo sapiens), sequence (P08253 whole entry, looked up): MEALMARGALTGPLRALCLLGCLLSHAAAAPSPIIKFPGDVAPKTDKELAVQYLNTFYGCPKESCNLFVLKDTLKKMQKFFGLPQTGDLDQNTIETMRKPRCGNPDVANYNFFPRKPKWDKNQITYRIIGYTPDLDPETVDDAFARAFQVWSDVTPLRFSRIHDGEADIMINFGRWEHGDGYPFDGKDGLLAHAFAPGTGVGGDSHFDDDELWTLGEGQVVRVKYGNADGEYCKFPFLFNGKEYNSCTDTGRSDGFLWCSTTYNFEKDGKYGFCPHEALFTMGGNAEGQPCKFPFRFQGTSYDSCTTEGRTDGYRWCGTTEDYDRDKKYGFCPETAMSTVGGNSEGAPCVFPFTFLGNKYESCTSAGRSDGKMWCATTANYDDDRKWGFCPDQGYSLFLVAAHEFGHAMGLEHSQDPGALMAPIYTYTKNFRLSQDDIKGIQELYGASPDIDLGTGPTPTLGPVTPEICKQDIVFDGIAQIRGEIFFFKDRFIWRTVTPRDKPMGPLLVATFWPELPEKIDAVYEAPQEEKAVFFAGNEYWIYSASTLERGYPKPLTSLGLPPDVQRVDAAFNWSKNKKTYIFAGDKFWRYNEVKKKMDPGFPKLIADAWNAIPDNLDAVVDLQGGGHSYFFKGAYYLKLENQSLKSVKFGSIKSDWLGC
row,Structure (SMILES),inhibition
1,C=CC1=C(C(=O)O)N2C(=O)[C@@H](NC(=O)/C(=N/OCC(=O)O)c3csc(N)n3)[C@H]2SC1,35.4% (inactive)
2,CCOC(=O)N1CCC(NC(=O)C(NS(=O)(=O)c2ccc3c(c2)CCN3C(=O)CC)C(C)C)CC1 (configuration not stated),-20.7% (inactive)
3,CN(C)c1ccc(-n2cccc2/C=C2/SC(=Nc3ccc(F)cc3)NC2=O)cc1,11.2% (inactive)
4,Cc1ccc(N=Cc2c(O)cc(C)oc2=O)c(C)c1,-22.6% (inactive)
5,CCCOc1ccc(Cn2c(O)cc(=O)[nH]c2=O)cc1,-16.6% (inactive)
6,CCC(C)Cn1c(O)cc2nn(-c3nc4ccccc4s3)c(=O)c-2c1C (configuration not stated),-2.01% (inactive)
7,CC(C)CC1C(=O)N(Cc2cn(Cc3ccco3)nn2)CCS(=O)(=O)N1Cc1ccc(-c2ccc(Cl)c(Cl)c2)cc1 (configuration not stated),-38.5% (inactive)
8,CCN1CCCC1CNC(=O)c1cc2c(=O)n(C)c3ccccc3c2n1C (configuration not stated),5.3% (inactive)
9,Cc1ccc(Nc2nc(Cl)c(C=O)s2)cc1,-10.8% (inactive)
10,Cc1nc2ccc(C(=O)N3CCSCC3)cc2s1,-42.3% (inactive)
11,COc1ccc(NC(=O)Cn2c(-c3ccc(OC)cc3)cn(-c3ccc(C)cc3)c2=O)cc1,-12.7% (inactive)
12,Cc1ccc(Nc2ccccc2N)cc1,-13.4% (inactive)
13,Cc1nc2ccccc2n1C(=O)N1CCOCC1,-8.73% (inactive)
14,CC(=O)Nc1ccccc1Sc1ccc2c3c(cccc13)C(=O)N(c1ccc(C)cc1)C2=O,-23% (inactive)
15,COc1cccc(/C=C(/CC(=O)Nc2ccc(N3CCOCC3)cc2)c2nc3ccccc3s2)c1,30.2% (inactive)
16,Cc1oc2c(C)c3oc(=O)c(CC(=O)N[C@@H](CC(C)C)C(=O)N[C@@H](Cc4ccccc4)C(=O)O)c(C)c3cc2c1C,-12.8% (inactive)
17,COC1=C/C(=C/c2c(N)n3nc(CC(=O)N4CCOCC4)sc3nc2=O)C=CC1=O,12% (inactive)
18,O=C(CSc1nc2ccccc2c(=O)[nH]1)Nc1nc(-c2ccc(Br)cc2)cs1,51.9% (active)
19,CCOc1ccc(-n2c(O)c(/C=N/Nc3nnc(C)c(=O)[nH]3)c3ccccc3c2=O)cc1,-6.64% (inactive)
20,CCCCCCSc1ccc([C@@H]2[C@H]3C(=O)N(CC)C(=O)[C@H]3[C@]3(C(=O)OC)CCCCN23)cc1,-13.2% (inactive)
21,CCOc1ccc(NC(=O)c2ccc(NC(=O)COC(=O)c3ccc(NC(=O)CC#N)cc3)cc2)cc1,10.8% (inactive)
22,COC(=O)c1ccc(OCC(=O)NC(C)(C)C)cc1,6.02% (inactive)
